From PubChem BioAssay (EPA / NIEHS)
Records with an inconclusive call do not appear. Some compounds were tested as several samples or in several runs, with calls that do not always agree. The source made the active and inactive calls. Rule for the calls, unless noted: active = hit-call score of the fitted dose curve at least 0.9, where 1 is the maximum; inactive = score below 0.9.

Legend:
[1] = read-out: Pyruvate Dehydrogenase Kinase 4 (PDK4), PDK4 (gene 5166); assay: LTEA_HepaRG_PDK4: Life Technologies and Expression Analysis (LTEA) Assay for Pyruvate Dehydrogenase Kinase 4 (PDK4) using HepaRG (AID 2283525); details: mRNA level, 48 h; actives raise or lower the signal
Summary of the method: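 Readout is qRT-PCR of PDK4 transcript, normalized to three housekeeping genes, with bidirectional fitting against 0.5% DMSO vehicle. Differentiated HepaRG cells were treated 48 h in serum-free induction medium, duplicate wells, eight-point half-log series topping at 100 uM.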

[2] = read-out: NAD(P)H dehydrogenase [quinone] 1 (NQO1), NQO1 (gene 1728); assay: LTEA_HepaRG_NQO1: Life Technologies and Expression Analysis (LTEA) Assay for NAD(P)H dehydrogenase [quinone] 1 (NQO1) using HepaRG (AID 2283526); details: mRNA level, 48 h; actives raise or lower the signal
Summary of the method: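 Transcript induction or suppression is quantified by qRT-PCR in human HepaRG liver cells dosed for 48 hours. Eight half-log concentrations topping at 100 uM are used, with 0.5% DMSO as vehicle and baseline.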

[3] = read-out: Nuclear factor erythroid 2-related factor 2 (Homo sapiens) (UniProt Q16236); assay: LTEA_HepaRG_NFE2L2: Life Technologies and Expression Analysis (LTEA) Assay for Nuclear factor erythroid 2-related factor 2 (NFE2L2) Transcription Factor using HepaRG (AID 2283527); details: mRNA level, 48 h; actives raise or lower the signal;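 note: TaqMan qRT-PCR transcript level normalised to ACTB GAPDH and POLR2A housekeeping genes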
Summary of the method: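 NFE2L2 transcript level was read by qRT-PCR (housekeeping ACTB/GAPDH/POLR2A normalisation) after 48 h chemical treatment of HepaRG in serum-free induction medium. Duplicate 8-point half-log curves, top 100 uM, 0.5% DMSO vehicle; up- or down-regulation fitted against vehicle.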

[4] = read-out: succinate dehydrogenase complex iron sulfur subunit B (SDHB), SDHB (gene 6390); assay: LTEA_HepaRG_SDHB: Life Technologies and Expression Analysis (LTEA) Assay for succinate dehydrogenase complex iron sulfur subunit B (SDHB) using HepaRG (AID 2283528); details: mRNA level, 48 h; actives raise or lower the signal
Summary of the method: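 HepaRG, 48 h exposure, 8-pt half-log series from 100 uM in 0.5% DMSO, duplicates. Readout: SDHB mRNA by Fluidigm qRT-PCR vs housekeeping genes; bidirectional fit relative to DMSO.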

[5] = read-out: solute carrier (SLCO1B1), SLCO1B1 (gene 10599); assay: LTEA_HepaRG_SLCO1B1: Life Technologies and Expression Analysis (LTEA) Assay for solute carrier (SLCO1B1) using HepaRG (AID 2283530); details: mRNA level, 48 h; actives raise or lower the signal
Summary of the method: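 SLCO1B1 transcript levels were quantified by TaqMan qRT-PCR using three housekeeping genes for normalization. This followed 48 h chemical exposure (100 uM top, half-log, 8 points, 0.5% DMSO) of HepaRG liver cells, with gain or loss fitted relative to DMSO.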

[6] = read-out: sulfotransferase 2A1 (SULT2A1), SULT2A1 (gene 6822); assay: LTEA_HepaRG_SULT2A1: Life Technologies and Expression Analysis (LTEA) Assay for sulfotransferase 2A1 (SULT2A1) using HepaRG (AID 2283531); details: mRNA level, 48 h; actives raise or lower the signal
Summary of the method: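 Expression change of SULT2A1, by qRT-PCR with three housekeeping-gene normalization, was scored bidirectionally versus DMSO. Cells: differentiated HepaRG, dosed in duplicate for 48 h across 8 points, highest 100 µM, half-log dilution, 0.5% DMSO.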

[7] = read-out: Transforming Growth Factor (TGFA), TGFA (gene 7039); assay: LTEA_HepaRG_TGFA: Life Technologies and Expression Analysis (LTEA) Assay for Transforming Growth Factor (TGFA) using HepaRG (AID 2283532); details: mRNA level, 48 h; actives raise or lower the signal
Summary of the method: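 TGFA transcript quantified by qRT-PCR (Fluidigm arrays) against three housekeeping genes, after 48 hours chemical treatment of HepaRG cells. Top concentration 100 uM with half-log dilutions, 8 points, duplicates, 0.5% DMSO.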

[8] = read-out: Transforming Growth Factor (TGFB1), TGFB1 (gene 7040); assay: LTEA_HepaRG_TGFB1: Life Technologies and Expression Analysis (LTEA) Assay for Transforming Growth Factor (TGFB1) Transporter using HepaRG (AID 2283533); details: mRNA level, 48 h; actives raise or lower the signal
Summary of the method: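 TGFB1 transcript measured by qRT-PCR with normalisation to three housekeeping genes (ACTB, GAPDH, POLR2A); human HepaRG line treated in duplicate for 48 hr with an 8-point series topping at 100 uM, 0.5% DMSO vehicle, bidirectionally fitted.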

TIMP1, TIMP1 (gene 7076) = assay: LTEA_HepaRG_TIMP1: Life Technologies and Expression Analysis (LTEA) Assay for TIMP1 using HepaRG (AID 2283534); details: mRNA level, 48 h; actives raise or lower the signal
Summary of the method: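 Bidirectional change in TIMP1 transcript versus 0.5% DMSO, measured by TaqMan qRT-PCR with three housekeeping genes for normalization. HepaRG human liver cells dosed 48 h in duplicate, top concentration 100 uM with half-log dilutions.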

[9] = read-out: Tumor necrosis factor receptor 1 (TNFRSF1A), TNFRSF1A (gene 7132); assay: LTEA_HepaRG_TNFRSF1A: Life Technologies and Expression Analysis (LTEA) Assay for Tumor necrosis factor receptor 1 (TNFRSF1A) using HepaRG (AID 2283535); details: mRNA level, 48 h; actives raise or lower the signal
Summary of the method: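 mRNA measured by qRT-PCR (TaqMan, Fluidigm arrays) against ACTB/GAPDH/POLR2A housekeepers after 48 h chemical exposure of HepaRG cells. Top concentration 100 uM, half-log 8-point series, duplicates; vehicle 0.5% DMSO, both fit directions.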

[10] = read-out: Thyroid Hormone Responsive (THRSP), THRSP (gene 7069); assay: LTEA_HepaRG_THRSP: Life Technologies and Expression Analysis (LTEA) Assay for Thyroid Hormone Responsive (THRSP) using HepaRG (AID 2283536); details: mRNA level, 48 h; actives raise or lower the signal
Summary of the method: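 THRSP transcript quantified by Fluidigm qRT-PCR against three housekeeping genes after 48 h chemical exposure of HepaRG cells in serum-free induction medium; eight-point half-log series, top 100 uM, 0.5% DMSO vehicle, duplicate wells.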

[11] = read-out: Cellular tumor antigen p53 (Homo sapiens) (UniProt P04637); assay: LTEA_HepaRG_TP53: Life Technologies and Expression Analysis (LTEA) Assay for Tumor Protein P53 (TP53) using HepaRG (AID 2283537); details: mRNA level, 48 h; actives raise or lower the signal
Summary of the method: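 HepaRG, 48 h exposure, top 100 uM, half-log 8-point, 0.5% DMSO vehicle, duplicates. Read: TP53 mRNA by TaqMan qRT-PCR, normalised to ACTB/GAPDH/POLR2A; bidirectional fit vs DMSO.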

[12] = read-out: UDP glucuronosyltransferase (UGT1A1), UGT1A1 (gene 54658); assay: LTEA_HepaRG_UGT1A1: Life Technologies and Expression Analysis (LTEA) Assay for UDP glucuronosyltransferase (UGT1A1) using HepaRG (AID 2283538); details: mRNA level, 48 h; actives raise or lower the signal
Summary of the method: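 Cells are plated, cultured 48 h, switched to serum-free induction medium, then dosed 48 h at eight concentrations (max 100 uM, 0.5% DMSO). RNA is isolated and UGT1A1 expression measured by qRT-PCR; changes versus DMSO are fitted in both directions.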

[13] = read-out: UDP glucuronosyltransferase (UGT1A6), UGT1A6 (gene 54578); assay: LTEA_HepaRG_UGT1A6: Life Technologies and Expression Analysis (LTEA) Assay for UDP glucuronosyltransferase (UGT1A6) using HepaRG (AID 2283539); details: mRNA level, 48 h; actives raise or lower the signal
Summary of the method: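 Expression was quantified by TaqMan qRT-PCR on Fluidigm arrays with ACTB/GAPDH/POLR2A normalization and bidirectional fitting against 0.5% DMSO. HepaRG cells (~100,000/well) were treated in duplicate for 48 h at eight half-log concentrations up to 100 uM in serum-free induction medium.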

[14] = read-out: X-box binding protein 1 (XBP1), XBP1 (gene 7494); assay: LTEA_HepaRG_XBP1: Life Technologies and Expression Analysis (LTEA) Assay for X-box binding protein 1 (XBP1) using HepaRG (AID 2283540); details: mRNA level, 48 h; actives raise or lower the signal
Summary of the method: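 XBP1 transcript by qRT-PCR (housekeeping-normalized: ACTB, GAPDH, POLR2A) after 48 h chemical treatment of HepaRG cells, 8-point half-log series topping at 100 uM, vehicle 0.5% DMSO. Gain and loss of signal fitted relative to DMSO.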

[15] = LTEA_HepaRG_LDH_cytotoxicity: Cytotoxicity Assessment in the Life Technologies and Expression Analysis (LTEA) Assay (AID 2283563; active = hit-call score of the fitted dose curve at least 0.9, where 1 is the maximum)
Summary of the method: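 LDH release into culture medium read after 48 h chemical treatment of HepaRG cells. Duplicate wells, eight-point half-log series topping at 100 uM, 0.5% DMSO vehicle and baseline.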

[16] = ATG_XTT_Cytotoxicity: Cytotoxicity Assessment in the Attagene TRANS-FACTORIAL HepG2 Assay (AID 2283584; active = hit-call score of the fitted dose curve at least 0.9, where 1 is the maximum)
Summary of the method: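 Viability endpoint from XTT after 24 h chemical exposure of reporter-transfected human HepG2 liver cells; signal loss fitted relative to DMSO negative control.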

[17] = TOX21_p53_BLA_p2_viability: Viability Assessment in the Tox21 HCT-116 p53 Agonism Beta-lactamase Assay, Phase 2 (AID 2283591; active = hit-call score of the fitted dose curve at least 0.9, where 1 is the maximum;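 note: compound exposure lasted 16 h at 37 °C; actives lower the ATP signal meaning cytotoxicity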)
Summary of the method: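 Cytotoxicity readout: CellTiter-Glo ATP luminescence, 30 min at room temperature, after the beta-lactamase read. Cells were HCT116 exposed 16 h at 37C to compounds pin-transferred at 217-fold dilution from DMSO stocks.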

[18] = biological target: Cellular tumor antigen p53 (Homo sapiens) (UniProt P04637); assay: TOX21_p53_BLA_p2_ratio: Tox21 HCT-116 p53 Agonism Beta-lactamase Assay, Ratio, Phase 2 (AID 2283592; active = hit-call score of the fitted dose curve at least 0.9, where 1 is the maximum)
Summary of the method: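 Read-out is the blue/green (460/530 nm, 405 nm excitation) ratio after 2 h CCF4-AM loading, fitted as gain versus DMSO. Compounds, pinned at 217-fold dilution from DMSO stocks, stayed 16 h on HCT-116 beta-lactamase reporter cells seeded 5 h earlier.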

Measured: AC50

Sequence of Cellular tumor antigen p53 (Homo sapiens) (P04637 whole entry, looked up): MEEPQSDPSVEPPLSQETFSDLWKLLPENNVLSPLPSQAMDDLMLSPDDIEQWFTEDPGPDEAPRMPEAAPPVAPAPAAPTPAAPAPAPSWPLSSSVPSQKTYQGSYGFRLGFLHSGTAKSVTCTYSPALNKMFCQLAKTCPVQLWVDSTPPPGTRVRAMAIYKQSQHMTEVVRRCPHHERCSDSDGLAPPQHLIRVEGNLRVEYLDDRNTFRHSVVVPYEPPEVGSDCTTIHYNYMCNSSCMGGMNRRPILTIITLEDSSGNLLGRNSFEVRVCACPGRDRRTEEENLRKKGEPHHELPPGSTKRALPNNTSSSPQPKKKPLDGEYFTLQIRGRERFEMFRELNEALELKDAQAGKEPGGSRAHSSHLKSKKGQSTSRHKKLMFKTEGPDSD
Sequence of Nuclear factor erythroid 2-related factor 2 (Homo sapiens) (Q16236 whole entry, looked up): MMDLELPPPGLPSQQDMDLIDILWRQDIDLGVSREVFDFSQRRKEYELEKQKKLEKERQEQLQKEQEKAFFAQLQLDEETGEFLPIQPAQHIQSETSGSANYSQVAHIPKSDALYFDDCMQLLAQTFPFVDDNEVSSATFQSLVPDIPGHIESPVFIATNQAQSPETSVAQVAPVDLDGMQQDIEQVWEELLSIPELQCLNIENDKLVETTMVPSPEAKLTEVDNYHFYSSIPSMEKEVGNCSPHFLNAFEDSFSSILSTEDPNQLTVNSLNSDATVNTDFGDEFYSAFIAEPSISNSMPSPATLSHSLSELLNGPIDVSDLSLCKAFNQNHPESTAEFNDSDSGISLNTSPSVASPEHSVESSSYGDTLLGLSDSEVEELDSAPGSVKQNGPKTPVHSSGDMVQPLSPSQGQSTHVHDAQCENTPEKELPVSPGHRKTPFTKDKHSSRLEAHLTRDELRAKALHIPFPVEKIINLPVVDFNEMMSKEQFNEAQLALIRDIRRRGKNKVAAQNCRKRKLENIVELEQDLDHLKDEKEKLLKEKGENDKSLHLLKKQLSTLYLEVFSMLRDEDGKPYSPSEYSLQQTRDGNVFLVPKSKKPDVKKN

CC[C@H]1OC(=O)[C@H](C)[C@@H](O[C@H]2C[C@@](C)(OC)[C@@H](O)[C@H](C)O2)[C@H](C)[C@@H](O[C@@H]2O[C@H](C)C[C@H](N(C)C)[C@H]2O)[C@](C)(O)C[C@@H](C)C(=O)[C@H](C)[C@@H](O)[C@]1(C)O
active: [12] 8.69 µM
inactive: [1] | [2] | [3] | [4] | [5] | [6] | [7] | [8] | TIMP1, TIMP1 (gene 7076) | [9] | [10] | [11] | [13] | [14] | [15] | [16] | [17] | [18]

CC1=CC(=O)CC(C)(C)C1
inactive: [1] | [2] | [3] | [4] | [5] | [6] | [7] | [8] | TIMP1, TIMP1 (gene 7076) | [9] | [11] | [12] | [13] | [14] | [15] | [17] | [18]

Nc1ccc(Nc2ccccc2)cc1
inactive: [1] | [2] | [3] | [4] | [6] | [7] | [8] | TIMP1, TIMP1 (gene 7076) | [9] | [10] | [11] | [13] | [14] | [15] | [17] | [18]
active: [5] 35.4 µM | [12] 50 µM | [18] 86 µM
